# Test results reported in PubChem BioAssay AID602396 (The Scripps Research Institute Molecular Screening Center, 2012).
# Hit rate of the full screen: of about 360,000 compounds, about 460 (0.13%) were called active.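 Rule for the calls: active = inhibition above the mean inhibition of all tested compounds plus 3 SD (cut at about 73% in these data); inactive = the rest.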 This excerpt belongs to a sample that is enriched for actives.
# Target: Nuclear receptor subfamily 5 group A member 2 (Homo sapiens) (UniProt O00482)
# Sequence (O00482 whole entry, looked up): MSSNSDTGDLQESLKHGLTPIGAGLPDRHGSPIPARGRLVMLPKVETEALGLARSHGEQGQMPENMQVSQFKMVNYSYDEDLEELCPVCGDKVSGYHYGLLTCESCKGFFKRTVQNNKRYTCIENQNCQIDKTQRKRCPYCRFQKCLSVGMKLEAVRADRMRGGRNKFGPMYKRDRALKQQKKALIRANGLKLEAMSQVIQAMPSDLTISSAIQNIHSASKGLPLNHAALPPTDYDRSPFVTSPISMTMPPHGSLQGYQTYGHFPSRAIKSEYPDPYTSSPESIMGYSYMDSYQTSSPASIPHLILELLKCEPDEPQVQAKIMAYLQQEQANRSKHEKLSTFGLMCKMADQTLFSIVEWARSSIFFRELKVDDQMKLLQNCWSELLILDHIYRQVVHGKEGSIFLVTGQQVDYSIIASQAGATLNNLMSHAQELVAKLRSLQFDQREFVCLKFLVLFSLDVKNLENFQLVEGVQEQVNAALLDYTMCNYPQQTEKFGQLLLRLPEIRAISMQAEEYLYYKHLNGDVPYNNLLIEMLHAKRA
# Assay: LRH-1 (NR5A2) inverse agonists, primary screen, cell-based, luminescence, HEK293T, StAR-luciferase reporter (AID 602396);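 note: 0% = DMSO wells and 100% = reporter-only cells lacking LRH-1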
# Settings: LRH-1 transfected, 24 h, at 3.6 µM, hits give high values
row,Structure (SMILES),inhibition
1,COC1C(O)C(C)OC(OC2CCC3(C=O)C(CCC4C3CCC3(C)C(C5=CC(=O)OC5)CCC43O)C2)C1O (stereo not given),104% (active)
2,C[C@]12CC[C@H](O)C[C@H]1CC[C@@H]1C2CC[C@]2(C)[C@@H](C3=CC(=O)OC3)[C@@H](O)C[C@]12O (stereo not given in full),88.6% (active)
3,O=C1C2(Cl)C3(Cl)C4(Cl)C(Cl)(Cl)C5(Cl)C3(Cl)C1(Cl)C5(Cl)C24Cl (stereo not given),0.27% (inactive)
4,NCC(O)c1ccc(O)cc1 (stereo not given),-5.8% (inactive)
5,COCCNC(=O)CN1C2CCC1CC(O)(c1cccnc1)C2 (stereo not given),17.3% (inactive)
6,COc1ccccc1N=C1SCCCN1C,11.8% (inactive)
7,CCN(N=Nc1nonc1OC)c1nonc1OC,3.32% (inactive)
8,Cc1ccc2c(c1)C1CN(C)CCC1N2C(=O)Cn1nnc(-c2ccccc2F)n1 (stereo not given),-20.9% (inactive)
9,CCC(C)(O)C(=O)OC1C(=O)OC2CC3C(C)=CC(=O)C(O)C3(C)C3C4(O)OCC23C1C(C)C4O (stereo not given),98.4% (active)
10,CC1=CC(=Cc2sc3ccccc3[n+]2C)C=C(C)O1,80.7% (active)
11,Clc1cccc(Cl)c1Cl,2.81% (inactive)
12,Cc1cc(OCc2cc(C(=O)O)oc2C)c2c3c(c(=O)oc2c1)CCCC3,15.5% (inactive)
13,CC(C)n1c(=O)c(C=Nc2ccc(Br)cc2)c(O)n(Cc2ccco2)c1=O,5.59% (inactive)
14,CN(C)C(=O)Oc1ccc(NC(=O)N2CCOCC2)cc1,10.7% (inactive)
15,O=[N+]([O-])c1ccc(C2C3C(c4ccccc4)=NC4(CCCCC4)N32)cc1 (stereo not given),22.7% (inactive)
16,CC1CCCN1CCC(C(N)=O)(c1ccccc1)c1ccccc1 (stereo not given),-19.5% (inactive)
17,COC(=O)C1=C(c2ccc(F)cc2F)C[C@@H]2CC[C@H]1N2C(=O)NC1CC1,20.8% (inactive)
18,CC(=O)OC1C2(CC3N4C(=O)C5(CO)SSC4(CC31O)C(=O)N5C)OC(C)C(C)(C)C2=O (stereo not given),97.6% (active)

row,Structure (SMILES),inhibition
1,CC(=O)N1CN2CN(C(C)=O)CC(C(=O)c3ccc(Br)cc3)(C2)C1,-11.4% (inactive)
2,NCCc1ccc(S(=O)(=O)F)cc1,12.1% (inactive)
3,COc1ccc(C(=O)CC2C(=O)N(C)C(=O)N(C)C2=O)cc1,-5.13% (inactive)
4,CN(C)CC1CCCCC1=O (stereo not given),15.8% (inactive)
5,COC(=O)C1=C(c2ccccc2)C[C@@H]2CC[C@H]1N2C(=O)N1CCCCC1,8.33% (inactive)
6,CN(C)c1ccc(/C=C2\CC3C4CC=C5CC(O)CCC5(C)C4CCC3(C)C2=O)cc1 (stereo not given),10.7% (inactive)
7,CCC(C)n1c(O)c(/C=N/Nc2nc3c(c(=O)n(C)c(=O)n3C)n2C)c(=O)[nH]c1=S (stereo not given),-7.02% (inactive)
8,CCCCCCCCCCCCn1ccc(=N)cc1,84.1% (active)
9,Cc1ccc(-c2nc3ccccc3c(=O)n2-c2ccc(Br)cn2)cc1,-1.48% (inactive)
10,CN(C)C(=O)NC(O)C(Cl)(Cl)Cl (stereo not given),-10.3% (inactive)
11,CCOc1ccc(-c2cc(C)[n+](CCN(CC)CC)c(-c3ccc(OCC)cc3)c2)cc1,86.7% (active)
12,CCOC(=O)C(O)(c1ccc(NC(=O)c2ccco2)c(OC)c1)C(F)(F)F (stereo not given),15% (inactive)
13,COc1ccc(-c2nn(CCC#N)cc2C(=O)Nc2ccc(C(C)=O)cc2)cc1,17.1% (inactive)
14,CCOC(=O)CNC(=O)N1Cc2cc(N3CCCCC3)ccc2-n2nncc2C1,6.84% (inactive)
15,CCOP(=S)(OCC)SCOC(=O)NCC(=O)OC,-13.1% (inactive)
16,CCNc1nc2[nH]c(=O)c3c(c2s1)OC(N)=C(C#N)C3c1cccs1 (stereo not given),-2.41% (inactive)
17,COc1ccc(NC(=O)N2Cc3ccccc3-n3nncc3C2)cc1,-12.7% (inactive)
